Bioassay records (PubChem BioAssay)
MITF inh = MITF inhibitors, primary screen, biochemical, AlphaScreen, human; AlphaScreen MITF homodimerization, bead proximity signal; inhibition, % at 2.6 µM; hit rate 0.91% among 650,000; in the data active = inhibition above about 50%;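 note: 0% = vehicle wells with protein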
GPR151 activ = activators of human GPR151, primary screen, cell-based, PathHunter beta-arrestin, luminescence; activation, % at 11.2 µM; PathHunter beta-arrestin GPR151 cells; hit rate 1% among 650,000; in the data active = activation above about 4.9%;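 note: 0% = median of compound wells and 100% = cells with positive control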
TEAD-YAP inh = TEAD-YAP interaction inhibition, primary screen, TEAD-YAP interaction inhibitor project, luminescence, HEK-TIYL cells | TEAD-Gal4/YAP UAS-luciferase luminescence | hit rate 1.4% among 640,000 | inhibition, % at 9.12 µM; in the data active = inhibition above about 32%;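 note: 0% = median of test compound wells and 100% = reference inhibitor wells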
FBW7 act = FBW7 E3 ligase activators, primary screen, biochemical, AlphaScreen, human. F-box/WD repeat-containing protein 7 (Homo sapiens), Q969H0. AlphaScreen FBW7–phospho-cyclin E peptide binding, activator screen. normalized activity (activation), % at 26.1 µM. hit rate 0.13% among 650,000. AID 1259310, 2017; in the data active = normalized activity above about 1.9%;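 note: purified mutant Fbw7 with reduced substrate affinity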
Target sequence (Q969H0 whole entry, looked up): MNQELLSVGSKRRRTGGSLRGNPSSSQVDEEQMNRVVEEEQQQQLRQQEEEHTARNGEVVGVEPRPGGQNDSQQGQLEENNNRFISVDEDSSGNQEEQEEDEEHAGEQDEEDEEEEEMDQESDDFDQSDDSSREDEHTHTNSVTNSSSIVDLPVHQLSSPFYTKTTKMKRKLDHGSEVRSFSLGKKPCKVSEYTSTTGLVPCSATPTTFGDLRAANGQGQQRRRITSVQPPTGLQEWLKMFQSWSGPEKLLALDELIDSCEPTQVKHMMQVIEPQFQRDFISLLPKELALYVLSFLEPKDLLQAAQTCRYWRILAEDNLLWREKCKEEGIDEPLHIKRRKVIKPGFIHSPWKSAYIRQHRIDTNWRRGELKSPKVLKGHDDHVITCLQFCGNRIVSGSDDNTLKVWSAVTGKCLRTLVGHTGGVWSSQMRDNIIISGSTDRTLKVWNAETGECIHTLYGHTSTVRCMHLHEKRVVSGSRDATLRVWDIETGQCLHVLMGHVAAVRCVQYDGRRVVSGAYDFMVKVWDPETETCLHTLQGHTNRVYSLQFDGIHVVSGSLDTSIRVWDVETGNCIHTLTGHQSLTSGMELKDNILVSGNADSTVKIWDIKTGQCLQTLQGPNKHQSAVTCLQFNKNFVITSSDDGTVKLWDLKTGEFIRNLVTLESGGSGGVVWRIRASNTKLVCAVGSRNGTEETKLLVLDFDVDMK
GPR151 conf act = GPR151 activators, triplicate retest, confirmation, cell-based, PathHunter beta-arrestin, luminescence. shares compounds with GPR151 activ. GPR151 PathHunter beta-arrestin cells, 90 min; % of EA-reagent control over plate median. activation, % at 11.2 µM. 6,700 tested, under 10 active;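 active = mean percent activation across replicates above the confirmation screen cutoff of 4.91%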
GPR119 counter = GPR119 activators in beta-arrestin cells, counter-screen for GPR151 activator project, cell-based, PathHunter beta-arrestin, luminescence, triplicate | AID 1508611, 2020 | activation, % at 11.2 µM | shares compounds with GPR151 activ | hit rate 0.3% among 6,700 | 90 min; 0 = compound-well median, 100 = enzyme-acceptor control;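 active = mean percent activation in the counterscreen above 29.09%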;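 note: counterscreen on off-target GPR119 to flag nonselective hits from the GPR151 activator screen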
An asterisk follows results filed as active. In the library only some 3.5% were active in any assay of this set; here they are far more common.

Screening Clc1ccc(OCCN2CCOCC2)c(Br)c1 returned MITF inh 37.6, GPR151 activ -0.4, TEAD-YAP inh -0.1 and FBW7 act 0.4.
For Cc1nc2sc3c(c2c(=O)n1Cc1ccc(C(C)(C)C)cc1)CCCC3 the results were MITF inh 8.7, GPR151 activ 1.6, TEAD-YAP inh 18.8 and FBW7 act 0.0.
`CCCCC[C@@](C)(O)/C=C/[C@@H]1C(C/C=C\CCCC(=O)O)[C@@H](O)C[C@H]1O` (stereo not given in full) gave MITF inh 10.2, GPR151 activ 7.1*, GPR151 conf act 0.2 and GPR119 counter 7.3.
Screening O=C1CCCC2=C1C(c1cc([N+](=O)[O-])ccc1O)C1C(=O)c3ccccc3C1=N2 (stereo not given) returned MITF inh 12.5, GPR151 activ 0.5, TEAD-YAP inh 17.5 and FBW7 act -0.8.
`Cc1cc(/C=N/n2cnnc2)c(C)n1-c1ccc(Cl)cc1Cl` gave MITF inh 1.9, GPR151 activ 5.3*, TEAD-YAP inh 6.2, FBW7 act -0.1, GPR151 conf act 0.1 and GPR119 counter -1.4.
For Cc1ccc(NC(=O)c2sc3cc(C)ccc3c2Cl)cc1 the results were MITF inh -8.3, GPR151 activ 1.2, TEAD-YAP inh -37.0 and FBW7 act 0.1.
`O=[N+]([O-])c1cc([N+](=O)[O-])c2nonc2c1Nc1cccc(C(F)(F)F)c1` gave MITF inh 18.4, GPR151 activ 7.1*, TEAD-YAP inh 5.8, FBW7 act 0.6, GPR151 conf act 1.0 and GPR119 counter -10.1.
Screening O=S(Cc1ccc(Cl)cc1)CC(O)COCc1ccc(Cl)cc1 (stereo not given) returned MITF inh -5.7, GPR151 activ 0.3, TEAD-YAP inh 14.3 and FBW7 act -0.2.
For COCCOC(=O)C1=C(C)NC2=C(C(=O)CC(c3cccs3)C2)C1c1ccsc1 (stereo not given) the results were MITF inh -2.9, GPR151 activ 1.2, TEAD-YAP inh -6.9 and FBW7 act 0.5.
`O=C1CCCN1CCn1cnc2c(NCc3nc4ccccc4[nH]3)nc(Nc3ncccn3)nc21` gave MITF inh -1.8, GPR151 activ 3.3, TEAD-YAP inh 6.7 and FBW7 act 0.0.
`CCC1(C2CCN(Cc3ccoc3)CC2)NC(=O)N(CCc2ccc(OC)cc2)C1=O` (stereo not given) gave MITF inh -16.6, GPR151 activ 13.5*, TEAD-YAP inh 3.4, FBW7 act -0.2, GPR151 conf act 0.2 and GPR119 counter 7.0.
`Cc1csc(NC(=O)NC(C)(C)C)n1` gave MITF inh -1.8, GPR151 activ -2.0, TEAD-YAP inh -17.1 and FBW7 act 0.1.
For COc1ccc(Cc2nnc(Nc3cc(Cl)ccc3C)[nH]c2=O)cc1 the results were MITF inh 13.2, GPR151 activ 5.0*, TEAD-YAP inh -2.6, FBW7 act 0.1, GPR151 conf act 0.0 and GPR119 counter 14.3.
For Cc1c(Cl)cccc1NC(=O)CSc1ncnc2c1sc1ccccc12 the results were MITF inh 5.4, GPR151 activ 12.4*, TEAD-YAP inh 15.8, FBW7 act -0.1, GPR151 conf act -0.7 and GPR119 counter 2.6.
CCOc1cc(/C=N/Nc2ccc(S(=O)(=O)O)cc2)ccc1O was read as MITF inh 47.2, GPR151 activ -0.3, TEAD-YAP inh 17.6 and FBW7 act 0.1.
For CCOC(=O)C(=O)CC(=O)c1ccc(CC)cc1 the results were MITF inh -1.1, GPR151 activ 0.5, TEAD-YAP inh -5.1 and FBW7 act -0.1.
For CCOC(=O)c1c(NC(=O)COc2ccc3c(c2)OCO3)sc2c1CCCC2 the results were MITF inh -13.2, GPR151 activ 5.4*, TEAD-YAP inh 3.5, FBW7 act -0.1, GPR151 conf act 0.2 and GPR119 counter 9.9.
Screening O=C(NS(=O)(=O)c1ccccc1)c1ccccc1O returned MITF inh -11.2, GPR151 activ 5.6*, TEAD-YAP inh 2.3, FBW7 act -0.1, GPR151 conf act 0.1 and GPR119 counter -5.5.
For COc1cccc(C(C[N+](=O)[O-])c2c[nH]c3ccccc23)c1OC (stereo not given) the results were MITF inh -4.7, GPR151 activ 1.8, TEAD-YAP inh 14.1 and FBW7 act -0.1.
`CCOC(=O)c1c(NC(=O)CSc2nnc(CNC(=O)c3cccs3)n2-c2ccccc2OC)sc2c1CCCC2` gave MITF inh -0.2, GPR151 activ -1.6, TEAD-YAP inh 2.9 and FBW7 act 0.1.
Screening CC(C)(C)c1ccc(OCC(=O)Nc2ccc(OCC(=O)O)cc2)cc1 returned MITF inh 10.6, GPR151 activ 5.2*, TEAD-YAP inh 7.0, FBW7 act 0.0, GPR151 conf act -0.1 and GPR119 counter 3.9.
For COC(=O)CN1C(=O)Nc2ccc(Br)cc2C1c1ccccc1Cl (stereo not given) the results were MITF inh 2.1, GPR151 activ 14.9*, TEAD-YAP inh 0.5, FBW7 act 0.2, GPR151 conf act 0.5 and GPR119 counter 4.1.
Screening NC(=O)CCN(CCC(N)=O)S(=O)(=O)c1ccc(Br)cc1 returned MITF inh -2.1, GPR151 activ 1.1, TEAD-YAP inh 1.5 and FBW7 act -0.1.
`CCc1noc(N)c1C(=O)Nc1ccc(F)cc1` gave MITF inh 22.4, GPR151 activ 0.7, TEAD-YAP inh -2.9 and FBW7 act 0.1.
For COc1ccc(CCN(C)C2CCCN(S(=O)(=O)c3ccc(C)cc3)C2)cc1OC (stereo not given) the results were MITF inh 6.9, GPR151 activ -1.0, TEAD-YAP inh 1.8 and FBW7 act 0.0.
`Cc1ccc(NC(=O)C2CC3CCCN3C23C(=O)N(C)c2ccccc23)cc1C` (stereo not given) gave MITF inh -22.4, GPR151 activ -0.1, TEAD-YAP inh 6.5 and FBW7 act -0.1.
Screening OC(COc1ccccc1CN1CCCC1)CN1CCc2ccccc2C1 (stereo not given) returned MITF inh -8.1, GPR151 activ 8.9*, TEAD-YAP inh 5.7, FBW7 act -0.1, GPR151 conf act -0.4 and GPR119 counter -4.0.
